# Screening data (PubChem)
# CHO-K1 Ca ag: counter-screen for M1 agonists: effect in parental CHO-K1 cells; Fluo-8 calcium fluorescence; scaled to maximal ATP response, vehicle zero; activation, % at 3 µM; actives 0.48% (n = 360,000); AID 602248; in the data active means activation above about 15%;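 further: untransfected CHO-K1 host cells lacking M1 receptor as counterscreen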
# M1 ag: human M1 muscarinic receptor agonism. P11229. CHO-K1 hM1, Fluo-8 calcium fluorescence, agonist mode; 0% DMSO, 100% acetylcholine EC100. activation, % at 3 µM. actives 0.33% (n = 360,000);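 active means activation above the run's mean compound activation plus 3 SD, cut at about 16% in these data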;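 further: peak over basal fluorescence ratio within a 140 s kinetic read after compound addition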
# Target sequence (P11229 whole entry, looked up): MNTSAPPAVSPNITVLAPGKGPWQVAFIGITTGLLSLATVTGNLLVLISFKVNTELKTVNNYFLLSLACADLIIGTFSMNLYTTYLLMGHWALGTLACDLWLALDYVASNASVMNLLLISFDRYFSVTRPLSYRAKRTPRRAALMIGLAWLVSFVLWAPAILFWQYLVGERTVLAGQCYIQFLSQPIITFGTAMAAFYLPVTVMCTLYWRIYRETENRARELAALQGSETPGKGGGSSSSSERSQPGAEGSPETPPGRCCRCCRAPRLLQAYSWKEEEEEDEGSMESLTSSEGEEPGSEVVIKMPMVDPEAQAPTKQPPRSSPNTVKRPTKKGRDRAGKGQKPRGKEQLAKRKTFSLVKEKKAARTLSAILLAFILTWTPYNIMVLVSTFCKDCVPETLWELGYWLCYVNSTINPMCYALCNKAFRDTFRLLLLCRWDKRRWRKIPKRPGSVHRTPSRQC
# M1 antag: antagonists of human M1 muscarinic receptor | P11229 | CHO-K1 hM1, Fluo-8 calcium fluorescence, ACh EC80 antagonist | inhibition, % at 3 µM | actives 1.3% (n = 360,000) | AID 588852;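 active means percent inhibition above its own plate's cutoff, namely the mean of that plate's compound wells plus 3 SD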;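 further: peak over basal fluorescence ratio during 140 s after agonist addition; 0% = ACh EC80 plus DMSO and 100% = DMSO alone without agonist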
# M1 PAM parental: nonselective activator or artifact in parental CHO-K1 calcium assay; AID 602247; activation, % at 3 µM; ATP EC20, Fluo-8 calcium fluorescence; 0% at ATP EC20, 100% at ATP max; actives 0.02% (n = 360,000);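 active means activation above the run cutoff, the mean activation of all test compounds plus 3 SD, cut at about 40% in these data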;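 further: peak over basal fluorescence ratio in a 140 s read after ATP addition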
# CHO-K1 Ca antag: nonselective inhibitor or artifact in parental CHO-K1 cells; ATP-induced calcium, Fluo-8 fluorescence; inhibition, % at 3 µM; actives 0.6% (n = 360,000);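 active means inhibition above a per-plate cutoff, the plate's mean sample inhibition plus 3 SD, cut at about 24% in these data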;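 further: 0% = DMSO plus EC80 ATP and 100% = DMSO alone without ATP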
# CHRM1 PAM: potentiates human M1 receptor response to acetylcholine; P11229; CHO-K1 hM1, Fluo-8 calcium fluorescence, ACh EC20; 0% = ACh EC20, 100% = maximal ACh; activation, % at 3 µM; actives 0.088% (n = 360,000); AID 588819; in the data active means activation above about 19%, passing the limit was not always enough
# Active calls of the source: *; nt = not tested or not shown. The list is not random: actives were taken first. Their share in the collection is about 2.3%.
SMILES,CHO-K1 Ca ag,M1 ag,M1 antag,M1 PAM parental,CHO-K1 Ca antag,CHRM1 PAM
CCCCN1C(=O)C(=O)N(CC(=O)Nc2cc(Cl)ccc2OC)C1=O,0.9,0.7,-19.2,-1.7,-20.1,27.8*
Cc1ccccc1CCN(C(=O)c1csnn1)C(C(=O)NC1CCCC1)c1ccncc1 (stereo not given),1.0,-3.6,8.9,3.3,-3.7,2.7
Cc1nc2c(nnn2Cc2ccccc2Cl)c(=O)[nH]1,0.4,-3.3,-9.1,11.9,-2.7,5.4
CSC1=NSC2=NC(=O)/C(=C/c3coc4ccccc4c3=O)C(=N)N12,45.4*,78.0*,55.8*,-2.9,34.7*,-23.5
COCCNC(=O)CN1N=C(c2ccc(C)cc2)CCC1=O,-0.3,-4.5,-5.7,5.3,-7.6,2.0
Cn1c(N)c(S(=O)(=O)N2CCN(Cc3ccccc3)CC2)c(=O)n(C)c1=O,0.1,-3.6,-9.8,25.2,-7.1,13.9
COCCN1C(=O)/C(=C/c2ccc(N3CCCC3)cc2C)SC1=S,11.4,6.7,31.2*,11.1,21.2,-8.9
CC(=O)c1ccc(N2CCN(C(=O)C3CCN(S(=O)(=O)c4cccs4)CC3)CC2)cc1,11.6,-6.7,12.6,18.7,-10.3,-17.1
CC(=O)Oc1ccc2c(c1)O/C(=C\c1ccncc1)C2=O,18.2*,3.4,-7.0,16.6,-9.6,9.8
CCOC(=O)N1CCC(NC(=O)c2cc(C(=O)Nc3ccc(F)cc3F)ccc2CO)CC1,3.9,-1.7,9.5,-3.5,28.5*,-9.2
COc1cc(/C=N/NC(=O)c2ccccn2)ccc1OC(=O)c1ccccc1Br,3.0,-3.2,18.9,-7.0,27.5*,-10.8
CC(C)n1nccc1N(Cc1ccc(Br)cc1)S(=O)(=O)c1ccccc1,-1.0,-6.4,-1.4,-7.9,-10.9,-3.3
CCc1ccc(N(CC(=O)NC(C)C)C(=O)CCC(=O)Nc2nccs2)cc1,0.9,-1.5,-15.5,4.6,-6.3,5.3
C[C@@H]1CN([C@@H](C)CO)C(=O)CCCn2cc(nn2)CO[C@H]1CN(C)S(=O)(=O)c1ccc(Cl)cc1,1.0,-9.4,-16.1,20.8,-4.2,9.2
COc1ccc(CNc2ncnc3c2[nH]c2cc(OC)c(OC)cc23)cc1,2.9,-2.7,20.1,-26.4,14.2,-9.7
Cc1cccc(C)c1NC(=O)N1CCC(C(=O)c2ccc(F)cc2)CC1,1.3,-9.0,-6.0,-2.8,-8.4,7.2
Brc1ccc(CNc2ccc3ncccc3c2)cc1,9.0,-1.5,35.9*,-7.8,18.8,-15.9
Cc1[nH]c(=O)[nH]c(=O)c1S(=O)(=O)Nc1cccc(C(F)(F)F)c1,2.1,0.6,-7.6,1.6,-5.2,7.6
CC(C)C[C@H]1CNC(=S)N1CC1CCN(CCCCc2ccccc2)CC1,0.5,-11.0,51.7*,-6.7,-1.2,-30.0
CCOc1ccc(NS(=O)(=O)c2ccc(NC(=S)NC(C)=O)cc2)cc1,21.8*,34.2*,7.3,21.1,2.9,1.2
Cc1cc(C)cc(C(=O)Nc2ccc(NC(=O)Cc3ccccc3)cc2)c1,1.8,-1.1,-9.9,15.7,-10.6,12.9
CC(=O)N1CC(c2ccccc2)C(c2ccc(Cl)cc2)=N1 (stereo not given),-0.2,-9.7,-6.2,11.1,-4.7,6.0
CCC1CCCCN1C(=O)CCc1nnc(C2CCCCC2)o1 (stereo not given),3.7,-3.6,6.9,-0.1,-3.2,-0.6
CCOC(=O)c1c(NC(=O)CSc2n[nH]c(-c3ccco3)n2)sc(C)c1C,0.0,-2.7,4.2,-7.2,24.3*,2.4
CC(Oc1ccccc1F)C(=O)NNC(=O)C1CC(=O)N(c2ccc3c(c2)OCCO3)C1 (stereo not given),-0.3,-3.5,7.6,-19.0,11.1,-3.5
CC(=O)c1c(C)oc2ccc(N(C(C)=O)S(=O)(=O)c3cccc4cccnc34)cc12,11.8,1.6,60.0*,-9.2,-0.2,-24.6
CC1=NOC(=O)/C1=C\c1ccc(-c2ccc(Br)cc2)o1,7.1,5.5,34.4*,8.2,11.0,-0.9
N#CC1CC(c2ccccc2)=NN1c1ccccc1[N+](=O)[O-] (stereo not given),-0.1,-6.2,4.7,-12.8,23.8*,-4.9
CC1CCC(C(C)C)C(OCC(O)CN2CCCC(C)C2)C1 (stereo not given),1.0,-8.0,15.2,-8.7,-7.5,-12.9
